Experimental data published in PubChem BioAssay (Tox21).
Inconclusive results are not listed. Active and inactive are the calls of the source. Unless noted, calls come from the whole dose curve; as a rule, active = well fitted curve in the direction sought with a large enough effect in the repeat runs; inconclusive = weak or mixed curves; inactive = no such curve, though single readings can be large; an effect the other way counts as inactive or inconclusive.

What was measured:
[1] = qHTS assay to identify small molecule agonists of the peroxisome proliferator-activated receptor delta (PPARd) signaling pathway - cell viability counter screen (AID 743211); note: % is set by controls: 0 for no effect and ±100 for the full control effect; nearly all actives have a fitted effect of over 55% in size
Outline: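 Read-out: CellTiter-Glo luminescence, 30 min RT, measured in the same wells as the beta-lactamase reporter. Cells: GeneBLAzer PPAR delta UAS-bla HEK293H, 3000 cells/well, compound exposure 17 h at 37C.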

[2] = biological target: Peroxisome proliferator-activated receptor delta (Homo sapiens) (UniProt Q03181); assay: qHTS assay to identify small molecule agonists of the peroxisome proliferator-activated receptor delta (PPARd) signaling pathway (AID 743212; calls by dose curve; note: % is set by controls: 0 for no effect and ±100 for the full control effect)
Peroxisome proliferator-activated receptor delta (Homo sapiens), sequence (Q03181 whole entry, looked up): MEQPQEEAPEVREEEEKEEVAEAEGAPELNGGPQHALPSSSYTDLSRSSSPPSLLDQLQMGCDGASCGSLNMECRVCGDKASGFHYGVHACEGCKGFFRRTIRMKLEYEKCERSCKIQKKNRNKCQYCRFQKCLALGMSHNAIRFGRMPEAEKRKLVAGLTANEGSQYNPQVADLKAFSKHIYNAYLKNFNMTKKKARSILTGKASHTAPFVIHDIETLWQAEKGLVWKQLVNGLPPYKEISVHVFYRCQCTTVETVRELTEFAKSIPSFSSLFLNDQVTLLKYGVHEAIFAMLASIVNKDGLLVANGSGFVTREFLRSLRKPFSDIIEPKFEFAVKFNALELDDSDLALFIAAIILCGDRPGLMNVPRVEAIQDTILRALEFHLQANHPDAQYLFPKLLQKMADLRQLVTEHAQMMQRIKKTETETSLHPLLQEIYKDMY
Outline: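 HEK293H PPARd-bla cells; 5 h preincubation 37 C/5% CO2; compound (DMSO) 37 C; LiveBLAzer B/G FRET substrate 2 h RT; fluorescence intensity.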

[3] = qHTS assay to identify small molecule antagonists of the peroxisome proliferator-activated receptor delta (PPARd) signaling pathway - cell viability counter screen (AID 743213); note: % is set by controls: 0 for no effect and ±100 for the full control effect; nearly all actives have a fitted effect of over 50% in size
Outline: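 Agonist-stimulated (L165041, 300 nM final) HEK293H PPARd UAS-bla cells are exposed to compounds for 17 h at 37 C, and ATP-based luminescence (CellTiter-Glo) from the same wells reports cytotoxicity.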

[4] = biological target: Peroxisome proliferator-activated receptor delta (Homo sapiens) (UniProt Q03181); assay: qHTS assay to identify small molecule antagonists of the peroxisome proliferator-activated receptor delta (PPARd) signaling pathway (AID 743215; active = well fitted inhibition curve with a large enough effect in the signal ratio in the repeat runs, not every such curve was filed as active; the % refers to the signal ratio; note: series mostly up to about 62 µM; % is set by controls: 0 for no effect and ±100 for the full control effect)
Outline: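 PPARd UAS-bla HEK293H cells were pre-incubated 5 h at 37 C, then given test compounds in DMSO plus agonist L165041 (300 nM final). After 17 h at 37 C, beta-lactamase FRET substrate was added; fluorescence read after 2 h at room temperature.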

[5] = qHTS assay to identify small molecule agonists of the farnesoid-X-receptor (FXR) signaling pathway - cell viability counter screen (AID 743218); note: % is set by controls: 0 for no effect and ±100 for the full control effect; nearly all actives have a fitted effect of over 45% in size
Outline: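 FXR-UAS-bla HEK 293T cells, plated 5 h at 37 C, were exposed to compounds for 16 h at 37 C. CellTiter-Glo was then added to the same wells as the bla readout; luminescence read after 30 min at room temperature.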

[6] = qHTS assay to identify small molecule antagonists of the farnesoid-X-receptor (FXR) signaling pathway - cell viability counter screen (AID 743221; active = well fitted cell-killing curve with a large enough effect in the repeat runs, not every such curve was filed as active; note: % is set by controls: 0 for no effect and ±100 for the full control effect; nearly all actives have a fitted effect of over 50% in size)
Outline: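 HEK 293T FXR-bla cells, 5 h pre-incubation; compound + CDCA 50 uM final, 16 h, 37 C; beta-lactamase FRET read first, then CellTiter-Glo luminescence, 30 min RT.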

[7] = biological target: Vitamin D3 receptor (Homo sapiens) (UniProt P11473); assay: qHTS assay to identify small molecule agonists of the vitamin D receptor (VDR) signaling pathway (AID 743222; calls by dose curve; note: % is set by controls: 0 for no effect and ±100 for the full control effect)
Vitamin D3 receptor (Homo sapiens), sequence (P11473 whole entry, looked up): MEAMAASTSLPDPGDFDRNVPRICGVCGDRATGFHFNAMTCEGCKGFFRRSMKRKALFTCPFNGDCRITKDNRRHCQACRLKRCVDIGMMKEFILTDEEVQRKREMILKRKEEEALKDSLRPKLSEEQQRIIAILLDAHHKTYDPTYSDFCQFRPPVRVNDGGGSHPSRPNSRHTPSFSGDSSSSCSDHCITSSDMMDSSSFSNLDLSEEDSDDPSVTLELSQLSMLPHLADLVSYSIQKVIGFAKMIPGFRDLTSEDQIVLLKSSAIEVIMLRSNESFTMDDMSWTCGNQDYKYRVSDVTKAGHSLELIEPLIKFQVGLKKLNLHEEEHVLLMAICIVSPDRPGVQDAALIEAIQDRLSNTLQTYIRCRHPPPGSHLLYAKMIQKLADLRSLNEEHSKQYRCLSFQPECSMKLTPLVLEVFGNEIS
Outline: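 VDR-bla cells were plated 4 h at 37C/5% CO2, then exposed to compounds in DMSO for 16 h. After LiveBLAzer B/G FRET substrate addition and 2 h at room temperature, beta-lactamase reporter fluorescence was read.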

[8] = qHTS assay to identify small molecule agonists of the vitamin D receptor (VDR) signaling pathway - cell viability counter screen (AID 743224); note: series mostly up to about 63 µM; % is set by controls: 0 for no effect and ±100 for the full control effect; nearly all actives have a fitted effect of over 50% in size
Outline: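 VDR-bla cells were preincubated 4 h at 37C/5% CO2, then exposed to compounds for 16 h. After the 2 h room-temperature bla FRET read, CellTiter-Glo was added to the same wells and luminescence read after 30 min.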

[9] = qHTS assay to identify small molecule antagonists of the vitamin D receptor (VDR) signaling pathway - cell viability counter screen (AID 743225); note: % is set by controls: 0 for no effect and ±100 for the full control effect; nearly all actives have a fitted effect of over 50% in size
Outline: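 Viability counter screen run in the same wells as the beta-lactamase reporter assay: HEK 293T VDR-UAS-bla cells, 16 h compound exposure at 37C with 3 nM (final) 1-alpha,25-dihydroxyvitamin D3. CellTiter-Glo luminescence, 30 min, room temperature.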

[10] = qHTS assay to identify small molecule agonists of the NFkB signaling pathway (AID 1159509; active = well fitted curve in the direction sought with a large enough effect in the signal ratio in the repeat runs, not every such curve was filed as active; the % refers to the signal ratio; note: series mostly up to about 61 µM; % is set by controls: 0 for no effect and ±100 for the full control effect)
Outline: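 ME-180 NFkB-bla, 2,000 cells/well, overnight plating; cpd pinned in DMSO, 5 h 37 C; B/G FRET substrate 1.5 h RT; ex 405, em 460/530 nm.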

[11] = qHTS assay to identify small molecule agonists of the NFkB signaling pathway - cell viability counter screen (AID 1159515; calls by dose curve; note: series mostly up to about 61 µM; % is set by controls: 0 for no effect and ±100 for the full control effect; nearly all actives have a fitted effect of over 55% in size)
Outline: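 NFkB-bla ME-180 cells, 2,000/well, were plated overnight at 37 C, 5% CO2, then exposed to compounds in DMSO for 5 hr. After the bla FRET read, CellTiter-Glo was added to the same wells; luminescence was read after 30 min at room temperature.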

[12] = qHTS assay to identify small molecule agonists of the endoplasmic reticulum stress response signaling pathway (AID 1159516; active = well fitted activation curve with a large enough effect in the signal ratio in the repeat runs, not every such curve was filed as active; the % refers to the signal ratio; note: % is set by controls: 0 for no effect and ±100 for the full control effect)
Outline: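 CellSensor ESRE-bla HeLa cells, carrying a beta-lactamase reporter driven by the ER stress response element, were plated overnight and exposed to compounds for 5 hr at 37 C. Reporter activity was read as FRET substrate fluorescence after 2 hr at room temperature.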

[13] = qHTS assay to identify small molecule agonists of the endoplasmic reticulum stress response signaling pathway - cell viability counter screen (AID 1159517; calls by dose curve)
Outline: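 HeLa cells carrying an ESRE-driven beta-lactamase reporter receive compound for 5 hr at 37 C. Cell viability is then gauged with CellTiter-Glo by luminescence, 30 min at room temperature.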

[14] = qHTS assay to identify small molecule antagonists of the retinoid-related orphan receptor gamma (ROR-gamma) signaling pathway - cell viability counter screen (AID 1159520)
Outline: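 Cytotoxicity was read from cellular ATP (CellTiter-Glo luminescence) after 16 hr at 37 C with 1 uM doxycycline induction. The inducer was added 2 hr after compound transfer to Tet-on ROR gamma CHO cells.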

[15] = qHTS assay to identify small molecule agonists of the AP-1 signaling pathway - cell viability counter screen (AID 1159525; calls by dose curve; note: nearly all actives have a fitted effect of over 55% in size)
Outline: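 Luminescent ATP readout (Cell Titer Glo, 30 min RT), normalised to DMSO and tetra n-octyl ammonium bromide controls. Cells were ME-180 AP-1-bla in 0.5% dialyzed FBS Opti-MEM, with a 5 h, 37 °C compound exposure.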

[16] = qHTS assay to identify small molecule agonists of the AP-1 signaling pathway (AID 1159526; calls by dose curve; note: % is set by controls: 0 for no effect and ±100 for the full control effect)
[17] = biological target: Bile acid receptor (Homo sapiens) (UniProt Q96RI1); assay: qHTS assay to identify small molecule antagonists of the farnesoid-X-receptor (FXR) signaling pathway (AID 743217; active = well fitted inhibition curve with a large enough effect in the signal ratio in the repeat runs, not every such curve was filed as active; the % refers to the signal ratio; note: % is set by controls: 0 for no effect and ±100 for the full control effect)
Bile acid receptor (Homo sapiens), sequence (Q96RI1 whole entry, looked up): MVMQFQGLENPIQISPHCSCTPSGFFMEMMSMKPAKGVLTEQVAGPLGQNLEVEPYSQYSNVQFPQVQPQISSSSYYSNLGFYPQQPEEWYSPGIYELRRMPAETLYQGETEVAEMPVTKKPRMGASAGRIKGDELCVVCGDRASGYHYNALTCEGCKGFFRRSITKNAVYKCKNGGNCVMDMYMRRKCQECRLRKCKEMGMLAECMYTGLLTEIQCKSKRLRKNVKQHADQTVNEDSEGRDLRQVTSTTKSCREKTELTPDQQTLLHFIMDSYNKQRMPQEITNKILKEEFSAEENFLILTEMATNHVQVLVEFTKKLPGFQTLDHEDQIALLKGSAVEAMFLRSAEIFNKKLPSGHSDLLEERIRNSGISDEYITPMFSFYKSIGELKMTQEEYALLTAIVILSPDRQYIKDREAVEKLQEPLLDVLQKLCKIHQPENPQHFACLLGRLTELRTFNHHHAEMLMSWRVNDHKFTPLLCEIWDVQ
Outline: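 FXR-UAS-bla HEK 293T cells pre-incubated 5 h at 37 °C, then exposed to compounds with chenodeoxycholic acid (50 uM final) for 16 h at 37 °C. Beta-lactamase reporter read by LiveBLAzer B/G FRET substrate fluorescence after 2 h at room temperature.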

[18] = biological target: Bile acid receptor (Homo sapiens) (UniProt Q96RI1); assay: qHTS assay to identify small molecule agonists of the farnesoid-X-receptor (FXR) signaling pathway (AID 743220; active = well fitted activation curve with a large enough effect in the signal ratio in the repeat runs, not every such curve was filed as active; the % refers to the signal ratio; note: % is set by controls: 0 for no effect and ±100 for the full control effect)
Outline: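 Beta-lactamase reporter under UAS control in GeneBLAzer FXR HEK 293T cells (5000/well) measured with LiveBLAzer FRET substrate after 2 h at room temperature. Compound exposure lasted 16 h at 37C.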

[19] = biological target: Vitamin D3 receptor (Homo sapiens) (UniProt P11473); assay: qHTS assay to identify small molecule antagonists of the vitamin D receptor (VDR) signaling pathway (AID 743223; active = well fitted inhibition curve with a large enough effect in the signal ratio in the repeat runs, not every such curve was filed as active; the % refers to the signal ratio; note: % is set by controls: 0 for no effect and ±100 for the full control effect)
Outline: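 Beta-lactamase reporter read-out: FRET substrate fluorescence after 2 h at room temperature, following 16 h exposure of VDR-bla cells to test compound plus 3 nM (final) 1alpha,25-dihydroxyvitamin D3 agonist at 37C.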

C1COCO1
inactive: Potency [1] | Potency [2] | Potency [3] | Potency [4] | Potency [5] | Potency [6] | outcome [7] | Potency [8] | Potency [9] | outcome [10] | outcome [11] | outcome [12] | outcome [13] | Potency [14] | outcome [15] | outcome [16]

COC(=O)CC(=O)C(C)(C)C
inactive: Potency [1] | Potency [2] | Potency [3] | Potency [4] | Potency [17] | Potency [5] | Potency [18] | outcome [19] | Potency [8] | outcome [10] | outcome [11] | outcome [12] | outcome [13] | Potency [14] | outcome [15] | outcome [16]

CC(CCc1ccc2c(c1)OCO2)NN (stereo unspecified)
inactive: Potency [1] | Potency [2] | Potency [3] | Potency [4] | Potency [5] | Potency [6] | Potency [8] | Potency [9] | outcome [10] | outcome [11] | outcome [12] | outcome [13] | Potency [14] | outcome [15] | outcome [16]

CCOC(=O)C(C)Oc1ccc(Oc2nc3ccc(Cl)cc3o2)cc1 (stereo unspecified)
inactive: Potency [1] | Potency [2] | Potency [3] | Potency [4] | Potency [17] | Potency [5] | Potency [18] | Potency [6] | outcome [7] | Potency [8] | Potency [9] | outcome [10] | outcome [11] | outcome [12] | outcome [13] | Potency [14] | outcome [15] | outcome [16]

CCCOC(=O)c1ccc(N)cc1
inactive: Potency [1] | Potency [2] | Potency [3] | Potency [4] | Potency [5] | Potency [6] | outcome [19] | Potency [8] | Potency [9] | outcome [10] | outcome [11] | outcome [12] | outcome [13] | Potency [14] | outcome [15] | outcome [16]

C[C@@H]1C[C@H]2[C@@H]3CCC4=CC(=O)C=C[C@]4(C)[C@@]3(F)[C@@H](O)C[C@]2(C)[C@H]1C(=O)CO
inactive: Potency [1] | Potency [2] | Potency [3] | Potency [4] | Potency [5] | Potency [6] | outcome [7] | outcome [19] | Potency [8] | Potency [9] | outcome [10] | outcome [11] | outcome [12] | outcome [13] | Potency [14] | outcome [15] | outcome [16]

CCCC(=O)O[C@]1(C(=O)COC(=O)CC)CC[C@H]2[C@@H]3CCC4=CC(=O)CC[C@]4(C)[C@H]3[C@@H](O)C[C@@]21C
inactive: Potency [1] | Potency [2] | Potency [3] | Potency [4] | Potency [18] | Potency [6] | outcome [7] | outcome [19] | Potency [8] | Potency [9] | outcome [10] | outcome [11] | outcome [12] | outcome [13] | activity, negative = cytotoxicity [14] 0.636% [at 19 µM] | viability change, negative = cytotoxic [15] -0.096% [at 15.8 µM] | activation [16] -6.02% [at 15.8 µM]

Cc1ccc(/C=N/n2c(-c3ccccc3)csc2=S)cc1
inactive: Potency [1] | Potency [2] | Potency [3] | Potency [4] | Potency [5] | Potency [6] | outcome [19] | Potency [8] | Potency [9] | outcome [10] | outcome [11] | outcome [12] | outcome [13] | Potency [14] | outcome [15] | outcome [16]

NCC1CCCC(CN)C1 (stereo unspecified)
inactive: Potency [1] | Potency [2] | Potency [3] | Potency [4] | Potency [5] | Potency [18] | Potency [6] | outcome [7] | Potency [8] | Potency [9] | outcome [10] | outcome [11] | outcome [12] | outcome [13] | Potency [14] | outcome [15] | outcome [16]

CCC(C)(O)CCC=C(C)C (stereo unspecified)
inactive: Potency [1] | Potency [2] | Potency [3] | Potency [4] | Potency [5] | Potency [6] | outcome [7] | outcome [19] | Potency [8] | Potency [9] | outcome [10] | outcome [11] | outcome [12] | outcome [13] | Potency [14] | outcome [15] | outcome [16]

O=C1NCCN1
inactive: Potency [1] | Potency [2] | Potency [3] | Potency [4] | Potency [17] | Potency [5] | Potency [18] | Potency [6] | outcome [7] | outcome [19] | Potency [8] | Potency [9] | outcome [10] | outcome [11] | outcome [12] | outcome [13] | Potency [14] | outcome [15] | outcome [16]

Nc1c(I)cc(I)c(C(=O)N(CCC(=O)O)c2ccccc2)c1I
inactive: Potency [1] | Potency [2] | Potency [3] | Potency [4] | Potency [17] | Potency [5] | Potency [18] | Potency [6] | outcome [7] | outcome [19] | Potency [8] | Potency [9] | outcome [10] | outcome [11] | outcome [12] | outcome [13] | Potency [14] | outcome [15] | outcome [16]

ON(Cc1ccccc1)Cc1ccccc1
inactive: Potency [1] | Potency [2] | Potency [3] | Potency [4] | Potency [5] | Potency [6] | Potency [9] | outcome [10] | outcome [11] | outcome [12] | outcome [13] | Potency [14] | outcome [15] | outcome [16]

C=CC(C)(O)CCCC(C)CCCC(C)CCCC(C)C (stereo unspecified)
inactive: Potency [1] | Potency [2] | Potency [3] | Potency [4] | Potency [5] | Potency [6] | outcome [19] | Potency [8] | Potency [9] | outcome [10] | outcome [11] | outcome [12] | outcome [13] | Potency [14] | outcome [15] | outcome [16]

CC(=O)Nc1ccc(N)cc1
inactive: Potency [1] | Potency [2] | Potency [3] | Potency [4] | Potency [17] | Potency [5] | Potency [18] | Potency [6] | outcome [7] | Potency [8] | Potency [9] | outcome [10] | outcome [11] | outcome [12] | outcome [13] | Potency [14] | outcome [15] | outcome [16]
